In PubChem BioAssay AID1159580 (chemical genetic matrix, 2015):
Where “and” joins values, the source holds several entries; their conditions need not be identical. Equal values may be shown once. Screen size: about 5,500 compounds; about 2,000 (36%) were called active. About 18% were inconclusive and are not listed. Cut-off read from the data, not from the text of the source: active = normalized growth mostly below about 0.91 (no sharp cut-off); inconclusive = no clear call, values can overlap the other calls; inactive = mostly above about 0.92. The list shows a part of the results. More than one record can exist for a structure, and the calls need not agree.

Test: chemical genetic growth profiling, strain panel (AID 1159580);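 note: tested at 20 µM; growth read once vehicle control cultures reached saturation at 30 °C; 1 = growth at the plate median or of vehicle wells; lower values mean less growth of the strain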
Settings: S. cerevisiae deletion strains, growth OD

Measured: normalized growth

O=C(O)CCc1nc(-c2ccccc2)c(-c2ccccc2)o1
1 (inactive) and 0.926 (active): locus YNL322C, strain KRE1, stronger effect = lower value
active: locus YBR229C, strain ROT2, stronger effect = lower value 0.929 | locus YCL061C, strain MRC1, stronger effect = lower value 0.92 | locus YGR078C, strain PAC10, stronger effect = lower value 0.909 | locus YJR075W, strain HOC1, stronger effect = lower value 0.888 | locus YLR058C, strain SHM2 (second series), stronger effect = lower value 0.929 | locus YLR113W, strain HOG1, stronger effect = lower value 0.787 | locus YMR219W, strain ESC1, stronger effect = lower value 0.944 | locus YMR263W, strain SAP30, stronger effect = lower value 0.9
inactive: locus YAL013W, strain DEP1, stronger effect = lower value 0.974 | locus YAL021C, strain ccr4, stronger effect = lower value 0.966 | locus YAL026C, strain drs2, stronger effect = lower value 0.929 | locus YAL030W, strain snc1, stronger effect = lower value 0.958 | locus YAL040C, strain CLN3, stronger effect = lower value 0.978 | locus YBL061C, strain skt5, stronger effect = lower value 0.965 | locus YBR009C, strain hhf1, stronger effect = lower value 0.964 | locus YBR023C, strain chs3, stronger effect = lower value 0.979 | locus YBR171W, strain sec66, stronger effect = lower value 0.949 | locus YBR231C, strain swc5, stronger effect = lower value 0.96 | locus YBR279W, strain paf1, stronger effect = lower value 0.975 | locus YCL011C, strain gbp2, stronger effect = lower value 0.943 | locus YCL016C, strain dcc1, stronger effect = lower value 0.954 | locus YCL061C, strain MRC1 (second series), stronger effect = lower value 0.996 | locus YCL069W, strain vba3, stronger effect = lower value 0.965 | locus YCR088W, strain abp1, stronger effect = lower value 0.962 | locus YDL005C, strain med2, stronger effect = lower value 0.959 | locus YDL040C, strain nat1, stronger effect = lower value 0.955 | locus YDL101C, strain DUN1, stronger effect = lower value 0.995 | locus YDR001C, strain nth1, stronger effect = lower value 0.925 | locus YDR069C, strain doa4, stronger effect = lower value 0.954 | locus YDR137W, strain rgp1, stronger effect = lower value 0.925 | locus YDR150W, strain NUM1, stronger effect = lower value 1 and 1.04 | locus YDR159W, strain sac3, stronger effect = lower value 0.916 | locus YDR195W, strain ref2 0.969 | locus YDR297W, strain sur2, stronger effect = lower value 0.955 | locus YDR334W, strain swr1, stronger effect = lower value 0.948 | locus YDR335W, strain msn5, stronger effect = lower value 0.965 | locus YDR363W, strain ESC2, stronger effect = lower value 0.979 | locus YDR392W, strain spt3, stronger effect = lower value 0.831 | locus YEL003W, strain gim4, stronger effect = lower value 0.943 | locus YEL037C, strain rad23, stronger effect = lower value 0.968 | locus YEL061C, strain CIN8 (second series), stronger effect = lower value 0.941 | locus YEL061C, strain CIN8, stronger effect = lower value 1 | locus YER002W, strain NOP16, stronger effect = lower value 0.998 | locus YER015W, strain faa2, stronger effect = lower value 0.974 | locus YER016W, strain bim1, stronger effect = lower value 0.961 | locus YER111C, strain swi4, stronger effect = lower value 0.958 | locus YER155C, strain BEM2 (second series), stronger effect = lower value 0.958 | locus YFR010W, strain ubp6, stronger effect = lower value 0.958 | locus YGL167C, strain pmr1, stronger effect = lower value 0.961 | locus YGL173C, strain kem1, stronger effect = lower value 0.958 | locus YGL227W, strain vid30, stronger effect = lower value 0.957 | locus YGL240W, strain doc1, stronger effect = lower value 0.95 | locus YGL253W, strain hxk2, stronger effect = lower value 0.957 | locus YGR229C, strain SMI1, stronger effect = lower value 0.976 | locus YHR013C, strain ard1, stronger effect = lower value 0.938 | locus YHR027C, strain rpn1, stronger effect = lower value 0.971 | locus YHR030C, strain SLT2, stronger effect = lower value 0.935 and 1.03 | locus YHR079C, strain IRE1, stronger effect = lower value 0.967 | locus YHR087W, strain rtc3, stronger effect = lower value 0.925 | locus YHR142W, strain chs7, stronger effect = lower value 0.963 | locus YJL092W, strain hpr5, stronger effect = lower value 0.949 | locus YJL095W, strain BCK1 (second series), stronger effect = lower value 0.959 | locus YJL095W, strain BCK1, stronger effect = lower value 0.901 | locus YJL115W, strain asf1, stronger effect = lower value 0.956 | locus YJL129C, strain trk1, stronger effect = lower value 0.926 | locus YJL154C, strain vps35, stronger effect = lower value 0.966 | locus YJL164C, strain tpk1, stronger effect = lower value 0.954 | locus YJL166W, strain qcr8, stronger effect = lower value 0.976 | locus YJR043C, strain POL32, stronger effect = lower value 0.959 | locus YJR066W, strain TOR1, stronger effect = lower value 0.884 | locus YKL160W, strain elf1, stronger effect = lower value 0.982 | locus YKL190W, strain CNB1, stronger effect = lower value 0.983 | locus YKR026C, strain gcn3, stronger effect = lower value 0.958 | locus YKR091W, strain srl3, stronger effect = lower value 0.957 | locus YLL001W, strain dnm1, stronger effect = lower value 0.973 | locus YLL026W, stronger effect = lower value 0.965 | locus YLL041C, strain sdh2, stronger effect = lower value 0.961 | locus YLR027C, strain aat2, stronger effect = lower value 0.966 | locus YLR039C, strain RIC1, stronger effect = lower value 0.994 | locus YLR085C, strain ARP6, stronger effect = lower value 0.92 | locus YLR221C, strain rsa3, stronger effect = lower value 0.935 | locus YLR258W, strain gsy2, stronger effect = lower value 0.955 | locus YLR262C, strain YPT6 (second series), stronger effect = lower value 0.951 | locus YLR262C, strain YPT6, stronger effect = lower value 1.02 | locus YLR320W, strain mms22, stronger effect = lower value 0.933 | locus YLR342W, strain FKS1, stronger effect = lower value 0.97 | locus YLR357W, strain rsc2, stronger effect = lower value 0.985 | locus YLR370C, strain arc18, stronger effect = lower value 0.961 | locus YLR384C, strain iki3, stronger effect = lower value 0.98 | locus YML094W, strain GIM5, stronger effect = lower value 1.02 | locus YML120C, strain ndi1, stronger effect = lower value 0.952 | locus YMR058W, strain fet3, stronger effect = lower value 0.956 | locus YMR125W, strain sto1, stronger effect = lower value 0.938 | locus YMR129W, stronger effect = lower value 0.943 | locus YMR205C, strain PFK2, stronger effect = lower value 0.954 | locus YMR231W, strain pep5, stronger effect = lower value 0.967 | locus YMR307W, strain GAS1, stronger effect = lower value 1 and 0.949 | locus YNL071W, strain lat1, stronger effect = lower value 0.935 | locus YNL153C, strain GIM3, stronger effect = lower value 0.964 | locus YNL175C, strain NOP13, stronger effect = lower value 0.986 | locus YNL183C, strain NPR1, stronger effect = lower value 0.868 | locus YNL197C, strain WHI3, stronger effect = lower value 0.987 | locus YNL209W, strain ssb2, stronger effect = lower value 0.972 | locus YNL224C, strain SQS1, stronger effect = lower value 0.977 | locus YNL248C, strain rpa49, stronger effect = lower value 0.974 | locus YNL298W, strain CLA4 (second series), stronger effect = lower value 1 | locus YNL322C, strain KRE1 (second series), stronger effect = lower value 0.949 | locus YNR030W, strain Alg12, stronger effect = lower value 1 | locus YNR049C, strain mso1, stronger effect = lower value 0.941 | locus YOR001W, strain rrp6, stronger effect = lower value 1 | locus YOR070C, strain gyp1, stronger effect = lower value 0.963 | locus YOR080W, strain dia2, stronger effect = lower value 0.957 | locus YOR083W, strain WHI5 (second series), stronger effect = lower value 1 | locus YOR083W, strain WHI5, stronger effect = lower value 0.982 | locus YOR106W, strain vam3, stronger effect = lower value 0.973 | locus YOR231W, strain MKK1, stronger effect = lower value 0.942 | locus YOR265W, strain rbl2, stronger effect = lower value 0.97 | locus YOR270C, strain vph1, stronger effect = lower value 0.952 | locus YOR290C, strain snf2, stronger effect = lower value 0.93 | locus YPL051W, strain arl3, stronger effect = lower value 0.98 | locus YPL055C, strain LGE1, stronger effect = lower value 0.996 | locus YPL078C, strain atp4, stronger effect = lower value 0.972 | locus YPL106C, strain sse1, stronger effect = lower value 0.869 | locus YPL240C, strain hsp82, stronger effect = lower value 0.963 | locus YPL241C, strain CIN2, stronger effect = lower value 1 and 0.984 | locus YPL256C, strain CLN2, stronger effect = lower value 0.96 | locus YPR135W, strain CTF4, stronger effect = lower value 1.08
